The panel holds about 83,000 compounds, 20% with a hit somewhere; the sample as a whole holds those more often.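 Single-dose data. Exposure time 48 hours. Values below 10 considered active.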 A number with no mark means an inactive call. Activity calls are given as the source filed them.
What was measured:
Test in all cases: NCI-60 one-dose screen, 48 h (100 = growth as untreated, 0 = no growth, -100 = all killed)
Conditions in all cases: 10 µM unless noted
SK-MEL-2 melanoma = test system: SK-MEL-2 melanoma
EKVX NSCLC = test system: EKVX NSCLC
SN12C renal = test system: SN12C renal
UO-31 renal = test system: UO-31 renal
TK-10 renal = test system: TK-10 renal
ACHN renal = test system: ACHN renal
CAKI-1 renal = test system: CAKI-1 renal
CCRF-CEM leukemia = test system: CCRF-CEM leukemia
MOLT-4 leukemia = test system: MOLT-4 leukemia

`N#Cc1c(NC(=O)NCc2ccccc2)sc2c1CCCCC2` was tested. Which growth (SK-MEL-2 melanoma) did it give?
The growth was 39.1%.

And the growth (EKVX NSCLC)?
The growth was 39.3%.

And the growth (SN12C renal)?
Its growth is 30.3%.

What about the growth (UO-31 renal) of the same molecule?
The growth was 46.7%.

What about the growth (TK-10 renal) of the same molecule?
The growth was 41.1%.

What about the growth (ACHN renal) of the same molecule?
Its growth is 43.4%.

And the growth (CAKI-1 renal)?
Its growth is 29.8%.

What about the growth (CCRF-CEM leukemia) of the same molecule?
Its growth is 14.7%.

What about the growth (MOLT-4 leukemia) of the same molecule?
The growth was 18%.

With `O=C(CCN1CCCC1)Nc1ccc2c(NCCCCc3ccccc3)c3ccccc3nc2c1` as the molecule, how does the growth (SK-MEL-2 melanoma) read?
The growth was -7.21% (active).

What about the growth (EKVX NSCLC) of the same molecule?
The growth was 38.3%.

What about the growth (SN12C renal) of the same molecule?
Its growth is -60.8% (active).

And the growth (UO-31 renal)?
The growth was 37%.

And the growth (TK-10 renal)?
Its growth is -36.5% (active).

And the growth (ACHN renal)?
The growth was 24.8%.

What about the growth (CAKI-1 renal) of the same molecule?
The growth was 9.94% (active).

And the growth (CCRF-CEM leukemia)?
The growth was -25.2% (active).

And the growth (MOLT-4 leukemia)?
Its growth is -26.2% (active).

Which growth (SK-MEL-2 melanoma) does the source give for `N#Cc1c(NCc2ccccc2I)sc2c1CCCCC2` here?
Its growth is 105%.

What about the growth (EKVX NSCLC) of the same molecule?
The growth was 78.8%.

What about the growth (SN12C renal) of the same molecule?
Its growth is 96.9%.

And the growth (UO-31 renal)?
The growth was 79.7%.

And the growth (TK-10 renal)?
Its growth is 109%.

And the growth (ACHN renal)?
Its growth is 97.7%.

What about the growth (CAKI-1 renal) of the same molecule?
Its growth is 74.8%.

And the growth (CCRF-CEM leukemia)?
The growth was 94.4%.

And the growth (MOLT-4 leukemia)?
Its growth is 84.2%.

`CCOC(=O)Nc1ccc(-c2ccc3c(c2)NC(=O)/C3=C\c2ccc[nH]2)cc1` was tested. Which growth (SK-MEL-2 melanoma) did it give?
The growth was 114%.

What about the growth (EKVX NSCLC) of the same molecule?
Its growth is 30.8%.

What about the growth (SN12C renal) of the same molecule?
Its growth is 102%.

What about the growth (UO-31 renal) of the same molecule?
The growth was 72.6%.

And the growth (TK-10 renal)?
The growth was 77%.

And the growth (ACHN renal)?
Its growth is 100%.

What about the growth (CAKI-1 renal) of the same molecule?
The growth was 93.7%.

And the growth (CCRF-CEM leukemia)?
Its growth is 98.3%.

What about the growth (MOLT-4 leukemia) of the same molecule?
Its growth is 98.8%.

How did the growth (SK-MEL-2 melanoma) turn out when `COC(=O)/C=C1\S/C(=N\NC(=O)c2cc3ccc2/C=C\c2ccc(cc2)/C=C\3)N(c2ccccc2)C1=O` was run?
The growth was 87%.

And the growth (EKVX NSCLC)?
Its growth is 59%.

What about the growth (SN12C renal) of the same molecule?
The growth was 22.5%.

What about the growth (UO-31 renal) of the same molecule?
The growth was 58.5%.

And the growth (TK-10 renal)?
Its growth is 15.2%.

What about the growth (ACHN renal) of the same molecule?
Its growth is 49.3%.

What about the growth (CAKI-1 renal) of the same molecule?
The growth was 69.3%.

And the growth (CCRF-CEM leukemia)?
The growth was 13%.

And the growth (MOLT-4 leukemia)?
The growth was 3.03% (active).

What does the source list for `CCc1ccc(CNc2ccc(N3CCOCC3)c(C(=O)O)c2)cc1`?
growth (SK-MEL-2 melanoma): 82.7%; growth (EKVX NSCLC): 98.3%; growth (SN12C renal): 108%; growth (UO-31 renal): 89.5%; growth (TK-10 renal): 94%; growth (ACHN renal): 103%; growth (CAKI-1 renal): 97.2%; growth (CCRF-CEM leukemia): 102%; growth (MOLT-4 leukemia): 99.2%

How did the growth (SK-MEL-2 melanoma) turn out when `CC1=CCC(OC(=O)C(C)(O)CCC(O)(C(=O)OC2(C)C=CC(O)(C(C)C)CC2)C(C)C)(C(C)C)CC1` (stereo unspecified) was run?
Its growth is 108%.

And the growth (EKVX NSCLC)?
Its growth is 99%.

And the growth (SN12C renal)?
Its growth is 98.9%.

And the growth (UO-31 renal)?
Its growth is 88.6%.

What about the growth (TK-10 renal) of the same molecule?
Its growth is 95.6%.

What about the growth (ACHN renal) of the same molecule?
The growth was 111%.

And the growth (CAKI-1 renal)?
Its growth is 95%.

And the growth (CCRF-CEM leukemia)?
The growth was 102%.

What about the growth (MOLT-4 leukemia) of the same molecule?
The growth was 109%.

Which growth (SK-MEL-2 melanoma) does the source give for `O=[N+]([O-])c1cc(Br)c2cccc3c2c1CC3` here?
Its growth is 118%.

And the growth (EKVX NSCLC)?
Its growth is 109%.

What about the growth (SN12C renal) of the same molecule?
Its growth is 101%.

What about the growth (UO-31 renal) of the same molecule?
Its growth is 90.8%.

And the growth (TK-10 renal)?
Its growth is 110%.

And the growth (ACHN renal)?
The growth was 110%.

What about the growth (CAKI-1 renal) of the same molecule?
The growth was 95.3%.

And the growth (CCRF-CEM leukemia)?
Its growth is 99.9%.

What about the growth (MOLT-4 leukemia) of the same molecule?
Its growth is 104%.

`CCCCCCCCO/N=C\c1c2c(O)c3c(O)c(C)c4c(c3c1O)C(=O)C(C)(O/C=C\C(OC)C(C)C(OC(C)=O)C(C)C(O)C(C)C(O)C(C)/C=C\C=C(\C)C(=O)N2)O4` (stereo unspecified) was tested. Which growth (SK-MEL-2 melanoma) did it give?
The growth was -31.4% (active).

What about the growth (EKVX NSCLC) of the same molecule?
Its growth is 22.5%.

What about the growth (SN12C renal) of the same molecule?
Its growth is 21.8%.

What about the growth (UO-31 renal) of the same molecule?
Its growth is 17.7%.

What about the growth (TK-10 renal) of the same molecule?
Its growth is 30%.

And the growth (ACHN renal)?
Its growth is 25%.

What about the growth (CAKI-1 renal) of the same molecule?
Its growth is 13.1%.

And the growth (CCRF-CEM leukemia)?
The growth was 19.8%.

What about the growth (MOLT-4 leukemia) of the same molecule?
Its growth is 12.9%.

With `CCCCCCOc1ccc(/C=N/Nc2cc(C)nc3ccc(Cl)cc23)cc1` as the molecule, how does the growth (SK-MEL-2 melanoma) read?
Its growth is 93.9%.

What about the growth (EKVX NSCLC) of the same molecule?
The growth was 56.2%.

And the growth (SN12C renal)?
The growth was -84.6% (active).

What about the growth (UO-31 renal) of the same molecule?
The growth was -89.8% (active).

What about the growth (TK-10 renal) of the same molecule?
Its growth is -51.4% (active).

What about the growth (ACHN renal) of the same molecule?
Its growth is -92% (active).

And the growth (CAKI-1 renal)?
The growth was 3.33% (active).

What about the growth (CCRF-CEM leukemia) of the same molecule?
Its growth is -9.5% (active).

And the growth (MOLT-4 leukemia)?
Its growth is -26% (active).

How did the growth (SK-MEL-2 melanoma) turn out when `COc1ccc(C(=O)/C=C/c2cc3ccccc3n3nnnc23)cc1` was run?
Its growth is 106%.

And the growth (EKVX NSCLC)?
The growth was 99.9%.

And the growth (SN12C renal)?
The growth was 102%.

And the growth (UO-31 renal)?
The growth was 90.8%.

And the growth (TK-10 renal)?
Its growth is 104%.

What about the growth (ACHN renal) of the same molecule?
Its growth is 106%.

And the growth (CAKI-1 renal)?
The growth was 88.8%.

And the growth (CCRF-CEM leukemia)?
The growth was 101%.

And the growth (MOLT-4 leukemia)?
The growth was 103%.

Which growth (SK-MEL-2 melanoma) does the source give for `COc1cc(NC(C)CCCNC(=O)CCC(=O)NCCCNCCCCCCCCNCCCNC(=O)CCC(=O)NCCCC(C)Nc2cc(OC)cc3cccnc23)c2ncccc2c1` (stereo unspecified) here?
Its growth is 78.4%.

And the growth (EKVX NSCLC)?
The growth was 79.6%.

What about the growth (SN12C renal) of the same molecule?
Its growth is 42.9%.

What about the growth (UO-31 renal) of the same molecule?
The growth was 91.4%.

And the growth (TK-10 renal)?
Its growth is 82.6%.

What about the growth (ACHN renal) of the same molecule?
Its growth is 88.9%.

What about the growth (CAKI-1 renal) of the same molecule?
The growth was 95.1%.

And the growth (CCRF-CEM leukemia)?
Its growth is 58.9%.

And the growth (MOLT-4 leukemia)?
The growth was 76.4%.

With `CN(C)c1ccc(Nc2c3ccccc3nc3cc(NC(=O)CCN4CCCC4)ccc23)cc1` as the molecule, how does the growth (SK-MEL-2 melanoma) read?
Its growth is 24%.

And the growth (EKVX NSCLC)?
The growth was 9.96% (active).

What about the growth (SN12C renal) of the same molecule?
Its growth is -7.36% (active).

What about the growth (UO-31 renal) of the same molecule?
Its growth is -53.1% (active).

And the growth (TK-10 renal)?
The growth was -12.7% (active).

What about the growth (ACHN renal) of the same molecule?
The growth was 1.64% (active).

And the growth (CAKI-1 renal)?
The growth was -47.6% (active).

What about the growth (CCRF-CEM leukemia) of the same molecule?
Its growth is -15% (active).

What about the growth (MOLT-4 leukemia) of the same molecule?
Its growth is -8.89% (active).

Which results are given for `COc1ccc(C(=O)c2cc(C)c(OC)c(C)c2)c(OC)c1NC(C)=O`?
growth (SK-MEL-2 melanoma): 26%; growth (EKVX NSCLC): 56%; growth (SN12C renal): 34.8%; growth (UO-31 renal): 40%; growth (TK-10 renal): 51.9%; growth (ACHN renal): 24.9%; growth (CAKI-1 renal): 42.4%; growth (CCRF-CEM leukemia): 20.8%; growth (MOLT-4 leukemia): 38.7%

— PubChem BioAssay (NCI)
